VCAM1 TNFa inh: inhibitors of TNFa-induced VCAM1 expression, primary screen, imaging, HUVEC, TNFa stimulus, immunofluorescence; inhibition, % at 2 µM; 0.48% of 95,000 active; HUVEC TNFa-induced VCAM-1 immunofluorescence, high-content imaging;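 active = inhibition above the batch mean plus 3 SD, with images confirmed as a hit by eye, cut at about 37% in these data; inconclusive = inhibition above that limit but hit not confirmed in images; inactive = inhibition not above that limit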
HUVEC tox TNFa: cytotoxicity in TNFa-stimulated HUVEC, primary screen, cytotoxicity control for VCAM1 expression modulator project, imaging, Hoechst nuclei count | HUVEC TNFalpha-stimulated, Hoechst cell count | cell count reduction, % at 2 µM | 0.17% of 93,000 active | AID 848, 2007;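 active = cell count reduction exceeding the screen mean by over 5 SD, scaled to untreated wells per plate, cut at about 78% in these data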;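 note: cells counted after 24 h of TNF alpha exposure following the 1 h pretreatment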
E-sel TNF inh: E-selectin induction blockers in HUVEC – imaging, immunofluorescence, high content, primary screen; HUVEC TNFa-induced E-selectin immunofluorescence; inhibition, % at 2 µM; 0.71% of 120,000 active;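 active = inhibition above the batch mean plus 3 SD, and confirmed as a hit on visual image review, cut at about 43% in these data; inconclusive = passes the inhibition cutoff but fails visual image review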
F-actin modifier: modifiers of F-actin cytoskeleton organization, primary screen, imaging, HUVEC, phalloidin staining, high-content imaging | HUVEC TNFa F-actin phalloidin imaging | AID 836, 2007 | 0.18% of 91,000 active | inhibition, % at 2 µM;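 active = inhibition above the batch mean plus 3 SD and confirmed as a hit by visual image inspection, cut at about 30% in these data, passing the limit was not always enough; inconclusive = above the inhibition threshold but rejected on visual inspection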
Numbers stand for hits; - = inactive; ? = inconclusive; . = no result given. Compounds with a hit are over-represented: about 1% of the library has one in this group of screens.

SMILES	VCAM1 TNFa inh	HUVEC tox TNFa	E-sel TNF inh	F-actin modifier
O=C(NCC1CC1)C1CCCN(S(=O)(=O)c2ccc(-n3cnnn3)cc2)C1 (centres undefined)	-	-	62	-
Cc1ccc(C(=O)c2cc([N+](=O)[O-])ccc2N2CCOCC2)c(C)c1	79	-	-	-
CCCCNC(=O)C1CCCN(S(=O)(=O)c2ccc(-n3cnnn3)cc2)C1 (centres undefined)	-	-	-	-
CC(=O)Nc1c(C(=O)N2CCN(c3ccccn3)CC2)cnn1-c1ccc(C)cc1	.	.	-	.
Cc1nc(=O)c(-c2ccccc2)c(C)n1-c1ccc(S(N)(=O)=O)cc1	-	-	100	-
C=CCNC(=O)NC(=O)COC(=O)c1nc2nccc(C)n2n1	.	.	-	.
OC(c1ccc2c(c1)OCO2)c1nccc2ccccc12 (centres undefined)	-	-	72	-
CCOC(=O)C1=C(CSc2nc3c(cc2C#N)CN(C)CC3)OC(N)=C(C#N)C1c1ccccc1 (centres undefined)	?	99	.	-
CCOc1c(C)cc2[nH]c(CCC(=O)O)nc2c1C	.	.	96	.
CCOc1ccc(-n2nc(C(=O)N3CCN(CC)CC3)c3ccccc3c2=O)cc1	-	-	66	-
CCC(C)NCCCCOc1cc(C)cc(C(C)C)c1 (centres undefined)	.	.	-	.
COc1cc(/C=C2\SC(=S)N(CC(=O)Nc3ccc(O)cc3)C2=O)cc(OC)c1OC	.	.	74	.
c1csc(C(c2nnnn2C2CCCC2)N2CCCC3(CCCCC3)C2)c1 (centres undefined)	-	-	57	-
Cn1c(O)c(N=Nc2nc(-c3ccccc3)cs2)c2ccccc21	.	.	-	.
CCC(C)(C)n1nnnc1C(c1ccc(OC)c(OC)c1)N1CCN(c2ccccc2)CC1 (centres undefined)	-	-	83	-
COc1ccc(Cl)c(NC(=O)Nc2c(C)n(-c3ccccc3)c(=O)n2C)c1	94	-	-	-
COc1ccc(C(=O)NCc2ccc3c(c2)OCO3)cc1S(=O)(=O)NCc1ccc(Cl)cc1	.	.	-	.
COc1ccc(-n2nnnc2-c2cnc(N3CCCC3)nc2C(F)(F)F)cc1	-	-	100	-
Cc1ccc(-c2nnc(N3CCN(C(=O)CN4C(=O)c5ccccc5C4=O)CC3)c3ccccc23)cc1	-	-	100	-
OCCCCCNc1ncnc2ccccc12	-	-	-	-
Cc1ccc(C)c(N(CC(=O)NCCSCc2ccco2)S(C)(=O)=O)c1	-	-	63	-
CCn1ccnc1C(O)c1cccc(OC)c1 (centres undefined)	-	-	-	64
CC(C)Cn1c(-c2cccs2)nc2ccccc21	-	-	85	-
CCNS(=O)(=O)c1ccc2c3c(cccc13)C(=O)N2	-	-	-	-
COC(=O)C(NC(=O)c1ccccc1)c1ccccc1 (centres undefined)	-	-	60	-
SMILES	VCAM1 TNFa inh	HUVEC tox TNFa	E-sel TNF inh	F-actin modifier
CCOc1ccc(C2C(C#N)=C(C)NC3=C2C(=O)c2ccccc23)cc1 (centres undefined)	-	-	-	-
O=C(COC(=O)[C@H](Cc1ccccc1)NS(=O)(=O)c1ccccc1F)NC1CCCCC1	-	-	.	-
Cc1c(NC(=O)CN2CCN(c3ccccc3)CC2)c(=O)n(-c2ccccc2)n1C	-	-	-	-
CCN(CC)S(=O)(=O)c1ccc(-c2nnc(SCC(=O)Nc3ccc(OC)cc3)o2)cc1	-	-	64	-
Cc1cc(C)cc(NC(=O)c2ccc([N+](=O)[O-])o2)c1	.	.	76	.
CCCn1c(=O)c2ccccc2n2c(SCC(=O)NCc3cccs3)nnc12	-	-	-	79
O=C(Nc1cccnc1Cl)c1ccc(Cl)c([N+](=O)[O-])c1	.	.	-	.
Cc1cc(-n2nc(C)cc2C)nc(NS(=O)(=O)c2ccccc2)n1	.	.	58	.
COc1ccccc1C(=O)N(CCC1CCCN1C)c1nc2ccccc2s1 (centres undefined)	.	.	-	.
O=C(CSc1nnc(-c2cccs2)n1-c1ccccc1)N1CCOCC1	-	-	-	-
Cc1ccc(S(=O)(=O)CCc2nc3ccccc3[nH]2)cc1C	.	.	-	.
CC(=O)N1C(O)CC(C)N1c1ccccc1 (centres undefined)	.	.	-	.
Cn1cc([N+](=O)[O-])c(C(=O)Nc2ccc(Br)cn2)n1	-	-	54	-
COCCn1c(SCC(=O)c2ccc(Cl)cc2)nnc1C(C)C	-	-	71	-
CC(C)c1c(O)cc(-c2ccncc2)n(-c2ccc(Cl)cc2)c1=O	.	.	68	.
CCOC(=O)N1CCN(C(=O)CCCCn2c(=S)[nH]c3ccsc3c2=O)CC1	.	.	-	.
Nc1nnnn1/N=C/C(Br)=C/c1ccccc1	54	-	-	-
COc1ccc(C(CC(=O)NCc2ccccc2)Sc2n[nH]c(-c3ccccc3)n2)cc1 (centres undefined)	.	.	92	.
C=CCn1c(SCC(=O)Nc2ccccc2OC)nnc1-c1ccccn1	-	-	-	-
CCOC(=O)c1ccc(NC(=S)NCC(O)c2ccccc2)cc1 (centres undefined)	-	.	73	-
COc1ccc(OC)c2sc(NC(=O)CCS(=O)(=O)c3ccccc3)nc12	50	-	93	-
C=CCNC(=O)COC(=O)/C=C/c1cccs1	.	.	-	.
CC(C)Cc1nnc(NS(C)(=O)=O)s1	-	-	52	-
Cc1cc(C)nc(SCC(=O)NN=C2CCCC2)n1	.	.	-	.
CCc1ccccc1NC1c2ccccc2C(=O)N1Cc1ccco1 (centres undefined)	.	.	-	.
SMILES	VCAM1 TNFa inh	HUVEC tox TNFa	E-sel TNF inh	F-actin modifier
Cc1ccc(-n2c(C)cc(C=C(C#N)C#N)c2C)cc1	-	-	52	-
CCOC(=O)c1ccc(NC(=S)NCCc2ccccc2)cc1	-	.	-	-
Cc1cccc(NC(=O)c2ccccn2)c1C	-	-	-	-
Cc1cc(S(=O)(=O)N2CCN(c3ccccc3O)CC2)c(C)s1	-	-	57	-
COC(=O)c1ccc(-n2nnnc2SCC(=O)N2CCCCC2)cc1	?	100	.	-
COc1ccc(C(c2nnnn2Cc2ccccc2)N2CCN(c3nc4ccccc4s3)CC2)cc1 (centres undefined)	.	.	69	.
CCC(C)Nc1nc(OC(C(F)(F)F)C(F)(F)F)nc(OC(C(F)(F)F)C(F)(F)F)n1 (centres undefined)	-	-	43	-
COC(=O)CSc1nnc(-c2cccc(NC(=O)c3ccc(C)cc3)c2)n1C	-	-	-	-
Cc1cc(C)c(C)c(S(=O)(=O)N2CCCCC2C(=O)O)c1C (centres undefined)	.	.	-	.
O=C(NCCO)C(c1ccccc1)c1ccccc1	91	90	.	-
COc1ccccc1-c1nnc2n1N=C(c1ccc(O)c(O)c1)CS2	96	-	-	-
COc1ccc(-c2cnnn2-c2ccc(N)cc2)cc1OC	-	-	-	-
COc1ccc(C2=Nn3c(nnc3-c3ccncc3)SC2)cc1OC	-	-	-	-
Cn1c(SCC(=O)N2CCOCC2)nnc1-c1cccc(NC(=O)c2ccccc2)c1	-	-	64	-
